# Laboratory results published in the supplement of paper PMC6555819.
# Experiments:
# Assay in all cases: PBM binding z-score (relative to random genomic background probes); higher = stronger binding; sequences stand for … in GC…GCGATTGACAGCGTAGAATGAAGG
# [1] = test system: PPARg:RXRa DBDmut IVT, anti-RXR (DBD mutation: RXRa K156A/R161A, NR concentration 270 nM, RXRa partner concentration 90 nM)
# How it was run: (§1)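 Antibodies against each partner of ligand-free nuclear receptor dimers (one per run) detected binding on custom Agilent 4×180K protein-binding microarrays after 1 h incubation. The double-stranded probes had 34-nt variable regions carrying direct-repeat seeds, single-nucleotide variants, half-site ablations and random human genomic background sequences. Binding z-scores, from regression-normalized fluorescence, use the random background probes as reference.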
# [2] = test system: PPARg:RXRa IVT, anti-PPARg (NR concentration 270 nM, RXRa partner concentration 90 nM)
# How it was run: as §1
# [3] = test system: PPARg DBDmut:RXRa IVT, anti-PPARg (DBD mutation: PPARg1 K132A/R137A, NR concentration 270 nM, RXRa partner concentration 90 nM)
# How it was run: as §1
# [4] = test system: PPARg DBDmut IVT, anti-PPARg (DBD mutation: PPARg1 K132A/R137A, NR concentration 270 nM)
# How it was run: as §1
# [5] = test system: PPARg homodimer (NR concentration 180 nM)
# How it was run: as §1
# [6] = test system: PXR:RXRa (NR concentration 270 nM, RXRa partner concentration 90 nM)
# How it was run: as §1
# [7] = test system: PXR homodimer (NR concentration 270 nM)
# How it was run: as §1
# [8] = test system: RARa:RXR (NR concentration 270 nM, RXRa partner concentration 90 nM)
# How it was run: as §1
# [9] = test system: RARa homodimer (NR concentration 270 nM)
# How it was run: as §1
# [10] = test system: RARb:RXRa (NR concentration 270 nM, RXRa partner concentration 90 nM)
# How it was run: as §1
# [11] = test system: RARb homodimer (NR concentration 270 nM)
# How it was run: as §1
# [12] = test system: RARg:RXRa (NR concentration 270 nM, RXRa partner concentration 90 nM)
# How it was run: as §1
# [13] = test system: RARg homodimer (NR concentration 270 nM)
# How it was run: as §1
# [14] = test system: RXRa DBDmut IVT, anti-RXR (DBD mutation: RXRa K156A/R161A, NR concentration 90 nM)
# How it was run: as §1
# [15] = test system: RXRa homodimer (NR concentration 180 nM)
# How it was run: as §1
# [16] = test system: THRa:RXRa (NR concentration 90 nM, RXRa partner concentration 90 nM)
# How it was run: as §1
# [17] = test system: THRa homodimer (NR concentration 90 nM)
# How it was run: as §1
# [18] = test system: VDR homodimer (NR concentration 270 nM)
# How it was run: as §1
Sequence,PBM binding z-score [1],PBM binding z-score [2],PBM binding z-score [3],PBM binding z-score [4],PBM binding z-score [5],PBM binding z-score [6],PBM binding z-score [7],PBM binding z-score [8],PBM binding z-score [9],PBM binding z-score [10],PBM binding z-score [11],PBM binding z-score [12],PBM binding z-score [13],PBM binding z-score [14],PBM binding z-score [15],PBM binding z-score [16],PBM binding z-score [17],PBM binding z-score [18]
ATCGAAAGCTCGTGAGGTGAGTATACAGAAAGGC,-0.799,0.0817,0.275,0.0739,-0.405,-0.403,-0.674,-0.104,-0.351,0.0466,-0.145,-0.029,0.239,-0.842,-0.0851,1.52,0.723,-0.704
CGAACTAGGTCAGCACAGGACAGTGAAGGATGAT,7.7,7.61,0.871,0.245,1.37,1.42,-0.395,1.03,0.213,3.65,2.69,3.27,4.34,0.563,1.68,3.81,0.48,-0.111
CGAACTCGGTCAGAACAGGACAGTGAAGGATGAT,1.72,1.11,-0.0702,0.48,0.274,-0.108,-0.225,0.713,-0.378,1.55,1.03,1.4,1.81,0.172,0.348,1.78,-0.368,0.368
CAAACTAGGTAAAAGGTCAAAGTCGAGCCAACCA,7.05,7.46,2.77,1.52,3.65,5.33,1.53,6.52,2.55,4.87,4.69,6.32,5.16,1.67,7.54,4.01,1.07,2.02
AGAATGAGGTTATTAAGATCAGGTAATTGCGGTC,3.34,2.83,0.665,0.745,1.17,1.48,0.904,1.51,0.41,1.37,1.14,1.13,0.895,1.8,1.87,2.5,1.2,1.13
CCTACTGGGCCAAAGGTCATTGTTTCCAATGCTC,5.12,6.92,2.88,1.37,5.48,5.37,1.86,6.23,1.11,4.16,4.48,5.41,3.97,1.26,5.82,3.29,0.832,2.26
CCGACTGGGGCAGCAAGGTTACCATACCATCCGG,1.54,2.54,-0.529,-1.62,0.27,0.264,-0.339,0.662,-0.434,1.39,1.52,0.772,0.82,-0.746,0.706,1.21,0.373,0.0128
TCATATAGGTAAATGATAGGTGAAAGTCCGATCT,3.92,2.51,1.28,1.62,1.19,0.828,0.487,1.49,1.16,0.612,0.731,0.906,0.775,1.92,1.15,0.682,0.132,0.346
TCTTGTAGATCAGCAGGTTCAGAAAGCTGGCCAA,1.4,0.189,-0.291,-0.791,-0.268,0.644,-0.241,0.455,-0.229,0.0377,-0.402,-0.138,-0.569,0.668,0.303,0.00022,-0.821,1.58
GCATATACGTAATACAAGGTGAAAGTCCGATTGT,-0.0308,0.718,0.51,1.15,0.296,0.381,0.191,0.815,0.672,0.666,0.656,0.54,0.62,0.892,0.528,2.44,1.16,0.207
TCTGCTAGGTCAACGATGGTCAGCTACTCTGCTA,4.3,4.17,-0.186,-0.6,0.254,1.42,-0.802,1.93,-0.564,4.14,3.48,4.25,5.24,0.833,2.64,3.04,0.776,-0.337
CAGACTGGGGCATAAGGTTACCATAAGCCAGCCC,4,4.18,-0.272,-0.433,0.704,0.652,-0.537,1.59,-0.341,1.66,1.78,1.9,1.41,0.105,1.6,2,1.04,-0.0112
ACGATTAGTTGACTTAGGGCAACCGATACGACGC,-0.586,0.153,0.298,0.246,-0.134,0.199,-0.0112,0.392,0.251,0.703,0.941,0.65,0.654,0.0967,0.512,1.43,0.264,-0.201
TGAATGAGGTTAAAGAGCAGGGAACGTGGCGTCG,2.26,3.24,-0.099,-0.275,0.719,1.53,-0.274,2.52,0.12,1.94,0.754,2.13,1.34,1.01,3.19,2.39,0.467,0.665
GCTCGGAGGACATGGTCAGAGCTTTGTCCGTAGA,-0.304,-0.659,-2.23,-2.05,-2.26,-0.77,-0.911,-0.833,-1.56,0.679,0.143,-0.271,0.158,-0.383,-0.444,0.524,-0.306,-0.849
ATCGAAAGGTCGTGAGGTGAGTATGCAGAAAGGC,0.289,2.19,1.46,1.35,1.5,2.98,-0.0975,4.43,0.592,4.01,3.26,4.63,4.17,1.02,5.27,3.56,1.71,0.782

Sequence,PBM binding z-score [1],PBM binding z-score [2],PBM binding z-score [3],PBM binding z-score [4],PBM binding z-score [5],PBM binding z-score [6],PBM binding z-score [7],PBM binding z-score [8],PBM binding z-score [9],PBM binding z-score [10],PBM binding z-score [11],PBM binding z-score [12],PBM binding z-score [13],PBM binding z-score [14],PBM binding z-score [15],PBM binding z-score [16],PBM binding z-score [17],PBM binding z-score [18]
TCATATAGGTAAAGGTGAACGTCGAACGATATGA,3.97,4.38,1.68,1.19,1.37,0.966,0.23,1.74,0.665,2.09,1.73,1.71,1.52,0.894,2.17,1.5,-0.0395,-0.239
TTGCCTAGGTCAGATCGGGCCAGTATACGCTATA,0.589,1.07,-1.83,-1.18,0.162,1.47,-0.653,1.46,-0.953,3.07,2.16,2.77,3.6,0.0965,1.51,3.9,-0.108,-0.389
GGTACGAGGGCATTCGAGTTGATAGCATGGCGAT,1.41,1.41,-0.377,-0.67,-0.0678,3.64,1.73,0.568,-0.0392,1.95,0.849,1.06,1.61,3.01,0.971,3.28,-0.337,3.68
CCTCGGAGGACAGACGGTCAGAGCTGTCCGCTTT,-0.634,-0.745,-1.14,-1.66,-0.576,-0.726,-0.42,-0.842,-0.616,1.23,0.948,0.15,1.12,-0.152,-0.87,-0.0863,-0.156,-0.276
CCTAGTTGGTCAGGAGGTCAGACACCGGATATGA,1.06,2.24,0.271,0.265,2.85,2.7,0.934,3.13,1.66,2.92,3.57,3.8,3.09,0.173,2.74,2.43,1.11,1.42
CGAACTAGGTCATCCAGGACACTGAATACATTGA,8.38,8.23,3.17,1.12,2.19,2.31,1.65,2.99,1.29,3.98,3.19,4.13,4.86,2.38,3.13,4.19,3,3.09
ATACCAAGGTGTTCGTGAGGTCGTTGATACTAAC,-0.0075,0.497,0.822,0.323,0.594,2.41,1.6,2.11,0.456,0.861,1.53,0.824,0.278,0.712,0.997,2.96,2.38,2.98
CCGAGTAGGTTATGGGGCATTGAGGCAACGGTGA,3.23,3.52,-0.234,0.034,1.19,-0.0257,0.241,0.37,0.756,0.976,1.14,0.411,0.507,-0.0381,0.499,0.886,0.453,-0.13
TAGCCTAGGTCATGGCCCAGTATACCACGCGAAC,1.98,4.42,0.172,-0.0252,3.1,1.91,-0.224,3.53,0.397,4.01,3.06,4.47,4.41,0.508,3.73,3.38,1.49,0.698
CAAACTAGGTCAAGGCCAAAGTCGGTTTGTGCCA,8.27,8.75,3.6,3.41,3.12,1.8,-0.0922,2.28,-0.0524,4.25,3.53,3.91,4.51,1.81,2.77,2.91,1.39,1.22
GAAACGAGGGCAAGTTGATAGCAGAGTTTGATGG,5.01,4.04,0.483,0.387,0.633,0.91,1.01,0.741,-0.324,2.48,1.68,1.6,1.94,2.43,1.02,1.41,0.0214,1.97
ATCGAAAGGTCGATGTGAGTATAGAGAAAGGGAA,0.226,1.15,1.83,0.629,0.753,1.77,0.123,2.36,0.145,3.26,1.41,3.16,3.01,1.16,2.9,1.37,-0.864,0.177
TATCCTAGGTCATTGGGCCAGTATAGTACGCATC,4.13,5.49,1.68,3.21,2.35,2.21,0.746,2.96,0.931,3.98,3.29,4.22,4.55,2.33,3.37,3.25,1.52,1.65
ACTATTAGTTGAGACGAGGGCGACCGATAGGTTG,0.0234,-0.184,0.772,0.784,0.303,0.205,0.117,0.144,0.456,0.332,0.339,0.187,0.419,0.572,0.161,1.23,-0.4,0.337
CCTACTGGGCCACGAAAGGTCATTCATTCAGTGA,5.95,5.87,1.4,0.0477,3.21,5.7,2.12,5.5,1.45,4.15,4.77,4.77,4.33,0.665,5.17,3.8,0.995,2.83
